Measured values as given in the supplement of paper PMC3616981.
± gives the standard deviation of the averaged measurements.

Compound: CC(C)c1cccc(C(C)C)c1N1C(=O)c2ccc(O)cc2C1=O
Assay: BioMAP readout fold decrease vs vehicle (vehicle/treated); higher = stronger decrease of the readout vs vehicle (values <1 mean increase)
Procedure: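 BioSeek BioMAP human primary cell (co-)culture systems (3C, 4H, LPS, SAg, BE3C, CASM3C, hDFCGF, KF3CT) treated with 5HPP-33 at 1.48, 4.44, 13.3 and 40 µM. Read-outs are protein levels by ELISA, proliferation and SRB total protein. Duplicate rows per assay are averaged as replicates. Tested in ToxCast Phase II for this study; exposure time not stated.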
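Also: Co-cultures of keratinocytes, bronchial epithelial and smooth muscle cells, fibroblasts, HUVECs and PBMCs under stimuli like LPS, TNF-α, IFN-γ, IL-1β, TGF-β or EGF, SRB reflecting cytotoxicity.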

## KF3CT_MCP1
1.48 µM
  BioMAP readout fold decrease: 1.03 ± 0.041
4.44 µM
  BioMAP readout fold decrease: 0.926 ± 0.043
13.3 µM
  BioMAP readout fold decrease: 0.7754 ± 0.0028
40 µM
  BioMAP readout fold decrease: 1.14 ± 0.36

## SAg_SRB
1.48 µM
  BioMAP readout fold decrease: 0.9638 ± 0.0049
4.44 µM
  BioMAP readout fold decrease: 1.1 ± 0.021
13.3 µM
  BioMAP readout fold decrease: 1.299 ± 0.011
40 µM
  BioMAP readout fold decrease: 1.9 ± 0.097

## CASM3C_LDLR
1.48 µM
  BioMAP readout fold decrease: 1.1 ± 0.017
4.44 µM
  BioMAP readout fold decrease: 1.188 ± 0.002
13.3 µM
  BioMAP readout fold decrease: 0.969 ± 0.038
40 µM
  BioMAP readout fold decrease: 2.21 ± 0.034

## 4H_VCAM1
1.48 µM
  BioMAP readout fold decrease: 0.977 ± 0.017
4.44 µM
  BioMAP readout fold decrease: 0.978 ± 0.044
13.3 µM
  BioMAP readout fold decrease: 1.06 ± 0.018
40 µM
  BioMAP readout fold decrease: 2.2 ± 0.07

## KF3CT_TIMP2
1.48 µM
  BioMAP readout fold decrease: 1 ± 0.025
4.44 µM
  BioMAP readout fold decrease: 0.978 ± 0.038
13.3 µM
  BioMAP readout fold decrease: 1.08 ± 0.075
40 µM
  BioMAP readout fold decrease: 2.5 ± 0.22

## SAg_Proliferation
1.48 µM
  BioMAP readout fold decrease: 1.22 ± 0.15
4.44 µM
  BioMAP readout fold decrease: 1.7 ± 0.1
13.3 µM
  BioMAP readout fold decrease: 1.76 ± 0.053
40 µM
  BioMAP readout fold decrease: 10.3 ± 0.41

## BE3C_hLADR
1.48 µM
  BioMAP readout fold decrease: 0.985 ± 0.037
4.44 µM
  BioMAP readout fold decrease: 1.17 ± 0.015
13.3 µM
  BioMAP readout fold decrease: 1.72 ± 0.043
40 µM
  BioMAP readout fold decrease: 2.97 ± 0.053

## CASM3C_IL6
1.48 µM
  BioMAP readout fold decrease: 0.923 ± 0.002
4.44 µM
  BioMAP readout fold decrease: 0.9348 ± 0.0071
13.3 µM
  BioMAP readout fold decrease: 0.8611 ± 0.001
40 µM
  BioMAP readout fold decrease: 0.752 ± 0.0092

## 3C_Thrombomodulin
1.48 µM
  BioMAP readout fold decrease: 1.06 ± 0.032
4.44 µM
  BioMAP readout fold decrease: 0.9983 ± 0.0097
13.3 µM
  BioMAP readout fold decrease: 0.939 ± 0.01
40 µM
  BioMAP readout fold decrease: 0.984 ± 0.054

## hDFCGF_IP10
1.48 µM
  BioMAP readout fold decrease: 1.1 ± 0.1
4.44 µM
  BioMAP readout fold decrease: 1.073 ± 0.0033
13.3 µM
  BioMAP readout fold decrease: 1.33 ± 0.037
40 µM
  BioMAP readout fold decrease: 5.47 ± 0.25
